Results: PMC7862700, “An all-to-all approach to the identification of sequence-specific readers for epigenetic DNA modifications on cytosine”

Legend:
Assay in all cases: DAPPL (digital affinity profiling via proximity ligation, sequencing); 10 mM Tris-HCl pH 7.5, 50 mM NaCl, 1 mM DTT, 4% glycerol, room temperature, 30 min; GST-TFs on glutathione beads, 16-mer random dsDNA library, 0.1% formaldehyde crosslink after washing; high values mean tight binding
FLI1 = target: T1, FLI1 (Homo sapiens, UniProt Q01543 1-452); details: protein: recombinant; tags: N-terminal GST; dsDNA, one strand shown
T1 sequence: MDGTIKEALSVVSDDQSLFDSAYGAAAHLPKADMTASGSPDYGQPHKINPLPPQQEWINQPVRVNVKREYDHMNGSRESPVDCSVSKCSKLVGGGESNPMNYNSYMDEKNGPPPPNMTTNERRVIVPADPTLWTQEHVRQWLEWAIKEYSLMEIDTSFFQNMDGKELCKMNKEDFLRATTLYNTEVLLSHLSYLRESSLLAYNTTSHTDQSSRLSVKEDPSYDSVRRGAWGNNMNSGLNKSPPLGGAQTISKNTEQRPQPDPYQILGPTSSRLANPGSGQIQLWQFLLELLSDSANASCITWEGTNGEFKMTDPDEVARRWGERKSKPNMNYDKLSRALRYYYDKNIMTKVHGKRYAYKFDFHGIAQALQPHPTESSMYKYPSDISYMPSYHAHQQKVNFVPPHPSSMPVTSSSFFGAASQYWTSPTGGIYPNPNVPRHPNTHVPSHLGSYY
How it was run: (§1)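 Yeast served to express human transcription factors as GST fusions, which were then captured on glutathione beads and labelled with DNA barcodes. Pooled with a tag-only sample, they were incubated with 200 nmole of a 16-mer random double-stranded DNA library for 30 min at room temperature in Tris/NaCl/DTT/glycerol buffer, washed, crosslinked with 0.1% formaldehyde, ligated by proximity, amplified by PCR and sequenced. Dividing each hexamer's read frequency for a factor by its frequency for the tag-only sample gives the binding signal.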

ELK1 = target: T2, ELK1 (Homo sapiens, UniProt P19419 1-428); details: protein: recombinant; tags: N-terminal GST; dsDNA, one strand shown
T2 sequence: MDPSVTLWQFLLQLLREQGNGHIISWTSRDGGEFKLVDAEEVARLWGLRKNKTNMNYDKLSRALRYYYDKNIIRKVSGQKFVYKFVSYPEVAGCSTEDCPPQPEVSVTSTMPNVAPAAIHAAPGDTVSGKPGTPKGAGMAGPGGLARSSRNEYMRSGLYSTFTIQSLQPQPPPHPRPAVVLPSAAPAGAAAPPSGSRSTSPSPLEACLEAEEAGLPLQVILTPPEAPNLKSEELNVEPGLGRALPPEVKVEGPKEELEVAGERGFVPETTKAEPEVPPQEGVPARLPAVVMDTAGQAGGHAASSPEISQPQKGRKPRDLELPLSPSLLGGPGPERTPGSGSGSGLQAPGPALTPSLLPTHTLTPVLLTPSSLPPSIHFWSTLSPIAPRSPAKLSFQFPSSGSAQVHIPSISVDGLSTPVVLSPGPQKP
How it was run: as §1

GABPA = target: T3, GABPA (Homo sapiens, UniProt Q06546 1-454); details: protein: recombinant; tags: N-terminal GST; dsDNA, one strand shown
T3 sequence: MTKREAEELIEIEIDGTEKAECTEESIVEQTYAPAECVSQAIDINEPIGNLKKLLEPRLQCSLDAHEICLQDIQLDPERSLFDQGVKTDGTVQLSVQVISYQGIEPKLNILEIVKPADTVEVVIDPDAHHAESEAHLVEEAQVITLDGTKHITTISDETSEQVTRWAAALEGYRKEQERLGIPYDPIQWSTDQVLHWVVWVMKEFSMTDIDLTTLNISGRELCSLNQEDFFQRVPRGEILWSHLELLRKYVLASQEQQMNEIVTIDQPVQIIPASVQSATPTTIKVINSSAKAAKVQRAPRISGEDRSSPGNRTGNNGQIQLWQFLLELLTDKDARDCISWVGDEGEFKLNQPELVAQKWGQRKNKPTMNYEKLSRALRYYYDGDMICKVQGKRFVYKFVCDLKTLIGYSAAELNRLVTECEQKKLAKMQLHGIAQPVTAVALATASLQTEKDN
How it was run: as §1

ERG = target: T4, ERG (Homo sapiens, UniProt P11308 1-479); details: protein: recombinant; tags: N-terminal GST; dsDNA, one strand shown
T4 sequence: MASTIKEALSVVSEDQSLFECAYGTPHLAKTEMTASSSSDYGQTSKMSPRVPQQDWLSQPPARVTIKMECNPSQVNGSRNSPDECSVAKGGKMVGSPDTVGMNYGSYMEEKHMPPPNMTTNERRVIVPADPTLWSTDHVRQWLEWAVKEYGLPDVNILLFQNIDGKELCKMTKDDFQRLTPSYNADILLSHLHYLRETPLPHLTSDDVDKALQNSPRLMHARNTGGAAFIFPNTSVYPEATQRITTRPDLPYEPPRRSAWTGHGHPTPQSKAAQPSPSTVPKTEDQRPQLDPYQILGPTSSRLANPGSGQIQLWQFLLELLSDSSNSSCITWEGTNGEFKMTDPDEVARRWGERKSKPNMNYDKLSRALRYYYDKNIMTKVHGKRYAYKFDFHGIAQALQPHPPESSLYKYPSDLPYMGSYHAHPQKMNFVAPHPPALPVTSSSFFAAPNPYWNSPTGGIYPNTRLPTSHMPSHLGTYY
How it was run: as §1

ELF1 = ELF1 (Homo sapiens, UniProt P32519 1-619); details: protein: recombinant; tags: N-terminal GST; dsDNA, one strand shown
Chain of ELF1 (P32519 whole entry): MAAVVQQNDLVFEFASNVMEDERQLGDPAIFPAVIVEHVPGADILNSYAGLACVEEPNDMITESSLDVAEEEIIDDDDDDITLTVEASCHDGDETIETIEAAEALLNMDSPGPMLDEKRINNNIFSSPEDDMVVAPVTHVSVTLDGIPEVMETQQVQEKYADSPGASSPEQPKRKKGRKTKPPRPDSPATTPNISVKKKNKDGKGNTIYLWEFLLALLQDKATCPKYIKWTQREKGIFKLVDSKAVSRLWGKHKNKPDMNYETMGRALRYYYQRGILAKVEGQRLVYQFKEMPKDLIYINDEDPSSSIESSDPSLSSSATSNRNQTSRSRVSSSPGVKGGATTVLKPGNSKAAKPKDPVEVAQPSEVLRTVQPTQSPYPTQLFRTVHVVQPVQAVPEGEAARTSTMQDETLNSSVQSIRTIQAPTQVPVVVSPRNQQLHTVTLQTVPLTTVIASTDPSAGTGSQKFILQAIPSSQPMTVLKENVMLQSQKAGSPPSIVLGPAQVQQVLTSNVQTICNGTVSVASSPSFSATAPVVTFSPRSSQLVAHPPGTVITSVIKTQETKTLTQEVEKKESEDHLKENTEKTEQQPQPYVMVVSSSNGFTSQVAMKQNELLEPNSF
How it was run: as §1

EHF = target: T5, EHF (Homo sapiens, UniProt Q9NZC4 1-300); details: protein: recombinant; tags: N-terminal GST; dsDNA, one strand shown
T5 sequence: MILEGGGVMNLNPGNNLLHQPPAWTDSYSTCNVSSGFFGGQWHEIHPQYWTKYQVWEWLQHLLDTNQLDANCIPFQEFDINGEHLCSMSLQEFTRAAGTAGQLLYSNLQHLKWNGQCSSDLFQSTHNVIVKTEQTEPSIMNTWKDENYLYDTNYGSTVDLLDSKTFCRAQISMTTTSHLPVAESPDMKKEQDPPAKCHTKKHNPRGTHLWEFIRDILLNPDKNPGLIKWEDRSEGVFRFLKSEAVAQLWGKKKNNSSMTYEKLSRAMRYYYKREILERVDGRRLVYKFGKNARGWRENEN
How it was run: as §1

SPI1 = SPI1 (Homo sapiens, UniProt P17947 1-270); details: protein: recombinant; tags: N-terminal GST; dsDNA, one strand shown
How it was run: as §1

SPIB = SPIB (Homo sapiens, UniProt Q01892 1-262); details: protein: recombinant; tags: N-terminal GST; dsDNA, one strand shown
Chain of SPIB (Q01892 whole entry): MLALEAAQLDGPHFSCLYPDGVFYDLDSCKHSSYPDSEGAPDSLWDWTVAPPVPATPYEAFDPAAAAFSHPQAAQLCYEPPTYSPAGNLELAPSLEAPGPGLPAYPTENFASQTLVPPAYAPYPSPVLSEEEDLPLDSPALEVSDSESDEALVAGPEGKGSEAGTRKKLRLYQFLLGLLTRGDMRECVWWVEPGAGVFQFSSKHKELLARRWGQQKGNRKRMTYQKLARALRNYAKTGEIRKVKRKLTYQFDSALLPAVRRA
How it was run: as §1

ELK3 = target: T6, ELK3 (Homo sapiens, UniProt P41970 1-407); details: protein: recombinant; tags: N-terminal GST; dsDNA, one strand shown
T6 sequence: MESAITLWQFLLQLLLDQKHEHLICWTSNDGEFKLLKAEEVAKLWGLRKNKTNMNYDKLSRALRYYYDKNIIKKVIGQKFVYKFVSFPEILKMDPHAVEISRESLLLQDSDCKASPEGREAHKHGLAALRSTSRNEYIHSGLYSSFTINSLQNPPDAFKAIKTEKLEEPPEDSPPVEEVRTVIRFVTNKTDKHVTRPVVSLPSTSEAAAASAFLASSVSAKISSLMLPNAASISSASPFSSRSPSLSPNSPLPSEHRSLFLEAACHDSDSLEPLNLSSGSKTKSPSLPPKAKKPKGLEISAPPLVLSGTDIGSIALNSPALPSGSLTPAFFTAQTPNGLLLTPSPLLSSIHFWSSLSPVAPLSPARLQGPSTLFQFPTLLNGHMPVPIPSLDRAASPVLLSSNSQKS
How it was run: as §1

FEV = target: T7, FEV (Homo sapiens, UniProt Q99581 1-238); details: protein: recombinant; tags: N-terminal GST; dsDNA, one strand shown
T7 sequence: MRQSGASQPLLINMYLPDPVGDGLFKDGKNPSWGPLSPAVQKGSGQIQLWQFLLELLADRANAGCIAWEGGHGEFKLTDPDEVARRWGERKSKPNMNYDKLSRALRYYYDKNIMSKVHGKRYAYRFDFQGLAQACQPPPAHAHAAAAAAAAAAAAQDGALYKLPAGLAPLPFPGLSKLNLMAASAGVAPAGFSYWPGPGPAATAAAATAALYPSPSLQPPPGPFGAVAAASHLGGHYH
How it was run: as §1

ETV5 = ETV5 (Homo sapiens, UniProt P41161 1-510); details: protein: recombinant; tags: N-terminal GST; dsDNA, one strand shown
Chain of ETV5 (P41161 whole entry): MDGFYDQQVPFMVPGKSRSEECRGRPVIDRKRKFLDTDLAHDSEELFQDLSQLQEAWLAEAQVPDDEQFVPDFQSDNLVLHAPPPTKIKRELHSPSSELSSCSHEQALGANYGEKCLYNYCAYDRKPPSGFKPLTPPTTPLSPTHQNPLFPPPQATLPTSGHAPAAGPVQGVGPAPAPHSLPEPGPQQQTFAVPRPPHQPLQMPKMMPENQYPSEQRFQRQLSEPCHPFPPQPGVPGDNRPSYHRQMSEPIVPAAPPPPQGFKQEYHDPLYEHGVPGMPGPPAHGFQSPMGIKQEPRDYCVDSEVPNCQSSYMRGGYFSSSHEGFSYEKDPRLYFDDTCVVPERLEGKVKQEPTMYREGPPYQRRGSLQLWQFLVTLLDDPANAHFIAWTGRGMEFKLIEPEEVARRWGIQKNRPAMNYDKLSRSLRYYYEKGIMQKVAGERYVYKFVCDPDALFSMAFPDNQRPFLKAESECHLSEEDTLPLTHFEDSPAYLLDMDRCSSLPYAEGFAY
How it was run: as §1

HSF1 = HSF1 (Homo sapiens, UniProt Q00613 1-529); details: protein: recombinant; tags: N-terminal GST; chain copies: 3; dsDNA, one strand shown
Chain of HSF1 (Q00613 whole entry): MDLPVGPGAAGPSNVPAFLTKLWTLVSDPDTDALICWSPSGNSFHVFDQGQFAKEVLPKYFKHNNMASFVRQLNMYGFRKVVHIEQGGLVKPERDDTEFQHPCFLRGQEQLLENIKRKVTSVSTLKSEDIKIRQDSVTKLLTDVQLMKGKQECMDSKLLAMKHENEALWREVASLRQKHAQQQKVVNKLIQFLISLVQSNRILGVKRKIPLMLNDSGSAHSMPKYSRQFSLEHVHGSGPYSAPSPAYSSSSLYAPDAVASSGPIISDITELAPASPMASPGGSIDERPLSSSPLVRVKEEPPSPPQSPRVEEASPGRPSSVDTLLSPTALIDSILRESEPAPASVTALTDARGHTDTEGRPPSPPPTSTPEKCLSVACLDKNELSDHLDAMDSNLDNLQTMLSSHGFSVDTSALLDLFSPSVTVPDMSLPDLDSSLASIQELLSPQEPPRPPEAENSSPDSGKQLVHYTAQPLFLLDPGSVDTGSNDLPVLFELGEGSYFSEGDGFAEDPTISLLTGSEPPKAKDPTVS
How it was run: as §1

SPIC = target: T8, SPIC (Homo sapiens, UniProt Q8N5J4 1-248); details: protein: recombinant; tags: N-terminal GST; dsDNA, one strand shown
T8 sequence: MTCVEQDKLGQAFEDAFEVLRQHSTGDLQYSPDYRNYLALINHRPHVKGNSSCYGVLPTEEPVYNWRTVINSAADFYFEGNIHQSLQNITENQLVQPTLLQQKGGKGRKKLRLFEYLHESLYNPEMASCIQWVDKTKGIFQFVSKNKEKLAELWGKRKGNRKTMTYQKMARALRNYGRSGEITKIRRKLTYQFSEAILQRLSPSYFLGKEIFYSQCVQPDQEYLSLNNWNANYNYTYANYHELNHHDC
How it was run: as §1

ELF4 = ELF4 (Homo sapiens, UniProt Q99607 1-663); details: protein: recombinant; tags: N-terminal GST; dsDNA, one strand shown
Chain of ELF4 (Q99607 whole entry): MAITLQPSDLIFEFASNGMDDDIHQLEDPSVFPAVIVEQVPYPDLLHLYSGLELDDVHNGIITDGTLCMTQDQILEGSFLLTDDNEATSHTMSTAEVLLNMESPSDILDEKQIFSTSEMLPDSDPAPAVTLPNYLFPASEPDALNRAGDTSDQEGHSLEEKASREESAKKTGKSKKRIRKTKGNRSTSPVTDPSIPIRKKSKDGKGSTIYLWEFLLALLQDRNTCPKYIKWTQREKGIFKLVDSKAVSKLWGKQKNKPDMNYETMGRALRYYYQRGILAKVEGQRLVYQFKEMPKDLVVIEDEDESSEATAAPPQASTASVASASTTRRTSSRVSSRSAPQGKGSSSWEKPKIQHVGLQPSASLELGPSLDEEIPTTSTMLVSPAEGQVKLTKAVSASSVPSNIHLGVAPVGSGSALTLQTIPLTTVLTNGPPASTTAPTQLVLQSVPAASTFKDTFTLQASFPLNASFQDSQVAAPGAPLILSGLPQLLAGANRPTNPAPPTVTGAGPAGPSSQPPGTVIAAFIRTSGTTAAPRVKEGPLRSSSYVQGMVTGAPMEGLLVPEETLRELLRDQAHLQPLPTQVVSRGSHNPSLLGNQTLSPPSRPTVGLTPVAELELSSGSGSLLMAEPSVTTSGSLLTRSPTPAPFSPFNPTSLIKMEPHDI
How it was run: as §1

ELK4 = target: T9, ELK4 (Homo sapiens, UniProt P28324-2 1-405); details: protein: recombinant; tags: N-terminal GST; dsDNA, one strand shown
T9 sequence: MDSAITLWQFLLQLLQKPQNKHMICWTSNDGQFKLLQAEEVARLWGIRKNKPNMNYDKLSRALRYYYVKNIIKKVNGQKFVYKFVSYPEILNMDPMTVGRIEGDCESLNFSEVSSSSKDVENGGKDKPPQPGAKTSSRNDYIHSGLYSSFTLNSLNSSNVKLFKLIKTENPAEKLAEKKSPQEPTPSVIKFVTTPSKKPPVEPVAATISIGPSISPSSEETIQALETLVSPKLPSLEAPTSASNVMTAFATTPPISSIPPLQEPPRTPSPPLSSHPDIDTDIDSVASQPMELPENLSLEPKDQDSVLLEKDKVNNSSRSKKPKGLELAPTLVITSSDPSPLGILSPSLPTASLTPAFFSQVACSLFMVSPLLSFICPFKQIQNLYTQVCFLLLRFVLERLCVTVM
How it was run: as §1

ETV2 = target: T10, ETV2 (Homo sapiens, UniProt O00321 1-342); details: protein: recombinant; tags: N-terminal GST; dsDNA, one strand shown
T10 sequence: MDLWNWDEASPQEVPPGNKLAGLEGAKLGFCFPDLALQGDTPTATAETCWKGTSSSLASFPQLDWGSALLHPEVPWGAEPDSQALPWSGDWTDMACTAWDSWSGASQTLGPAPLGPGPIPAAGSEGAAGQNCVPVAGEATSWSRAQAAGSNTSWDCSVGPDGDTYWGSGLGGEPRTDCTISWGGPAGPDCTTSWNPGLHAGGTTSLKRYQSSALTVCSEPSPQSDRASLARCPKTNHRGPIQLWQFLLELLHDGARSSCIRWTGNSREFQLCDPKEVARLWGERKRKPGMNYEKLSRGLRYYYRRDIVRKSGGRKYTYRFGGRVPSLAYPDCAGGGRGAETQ
How it was run: as §1

ELF3 = target: T11, ELF3 (Homo sapiens, UniProt P78545 1-371); details: protein: recombinant; tags: N-terminal GST; dsDNA, one strand shown
T11 sequence: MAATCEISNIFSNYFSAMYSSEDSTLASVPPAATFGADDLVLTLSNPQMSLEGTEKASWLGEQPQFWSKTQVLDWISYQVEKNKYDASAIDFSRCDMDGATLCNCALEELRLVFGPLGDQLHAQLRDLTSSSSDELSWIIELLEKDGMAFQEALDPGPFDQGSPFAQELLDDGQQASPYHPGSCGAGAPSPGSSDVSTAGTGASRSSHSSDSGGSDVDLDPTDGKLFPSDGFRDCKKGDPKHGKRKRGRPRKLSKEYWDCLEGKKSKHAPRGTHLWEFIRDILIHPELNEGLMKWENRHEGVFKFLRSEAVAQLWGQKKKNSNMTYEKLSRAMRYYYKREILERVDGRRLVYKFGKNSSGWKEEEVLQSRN
How it was run: as §1

CRX = CRX (Homo sapiens, UniProt O43186 1-299); details: protein: recombinant; tags: N-terminal GST; dsDNA, one strand shown
Chain of CRX (O43186 whole entry): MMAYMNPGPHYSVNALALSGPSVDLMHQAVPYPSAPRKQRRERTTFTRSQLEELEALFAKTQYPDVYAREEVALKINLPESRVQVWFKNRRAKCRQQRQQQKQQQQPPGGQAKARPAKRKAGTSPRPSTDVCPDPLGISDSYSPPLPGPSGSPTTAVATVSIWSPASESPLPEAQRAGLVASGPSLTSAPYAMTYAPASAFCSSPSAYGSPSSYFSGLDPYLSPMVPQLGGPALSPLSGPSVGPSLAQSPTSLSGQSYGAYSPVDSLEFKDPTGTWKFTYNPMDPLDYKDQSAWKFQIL
How it was run: as §1

ETV1 = ETV1 (Homo sapiens, UniProt P50549 1-477); details: protein: recombinant; tags: N-terminal GST; dsDNA, one strand shown
Chain of ETV1 (P50549 whole entry): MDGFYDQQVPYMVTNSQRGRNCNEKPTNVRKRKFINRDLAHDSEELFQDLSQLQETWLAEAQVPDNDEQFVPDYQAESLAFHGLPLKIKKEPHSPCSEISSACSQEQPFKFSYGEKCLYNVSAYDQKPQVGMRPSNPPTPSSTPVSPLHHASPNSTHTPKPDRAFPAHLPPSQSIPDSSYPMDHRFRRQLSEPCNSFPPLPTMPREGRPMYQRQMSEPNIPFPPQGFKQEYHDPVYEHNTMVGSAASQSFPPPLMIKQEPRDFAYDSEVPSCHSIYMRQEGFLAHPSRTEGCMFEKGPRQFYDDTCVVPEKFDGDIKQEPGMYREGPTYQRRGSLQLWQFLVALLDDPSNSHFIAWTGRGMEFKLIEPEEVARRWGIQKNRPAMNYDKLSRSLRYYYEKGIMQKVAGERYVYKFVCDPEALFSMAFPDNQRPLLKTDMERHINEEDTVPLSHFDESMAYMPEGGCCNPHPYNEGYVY
How it was run: as §1

## CTTGGG
FLI1
  binding signal: 1.24 fold enrichment (6-mer frequency, TF over GST control)
ELK1
  binding signal: 1.38 fold enrichment (6-mer frequency, TF over GST control)
GABPA
  binding signal: 1.36 fold enrichment (6-mer frequency, TF over GST control)
ERG
  binding signal: 1.29 fold enrichment (6-mer frequency, TF over GST control)
ELF1
  binding signal: 1.26 fold enrichment (6-mer frequency, TF over GST control)
EHF
  binding signal: 1.14 fold enrichment (6-mer frequency, TF over GST control)
SPI1
  binding signal: 1.29 fold enrichment (6-mer frequency, TF over GST control)
SPIB
  binding signal: 1.39 fold enrichment (6-mer frequency, TF over GST control)
ELK3
  binding signal: 1.47 fold enrichment (6-mer frequency, TF over GST control)
FEV
  binding signal: 1.23 fold enrichment (6-mer frequency, TF over GST control)
ETV5
  binding signal: 1.26 fold enrichment (6-mer frequency, TF over GST control)
HSF1
  binding signal: 1.12 fold enrichment (6-mer frequency, TF over GST control)
SPIC
  binding signal: 1.31 fold enrichment (6-mer frequency, TF over GST control)
ELF4
  binding signal: 1.21 fold enrichment (6-mer frequency, TF over GST control)
ELK4
  binding signal: 1.32 fold enrichment (6-mer frequency, TF over GST control)
ETV2
  binding signal: 1.15 fold enrichment (6-mer frequency, TF over GST control)
ELF3
  binding signal: 1.23 fold enrichment (6-mer frequency, TF over GST control)
CRX
  binding signal: 1.13 fold enrichment (6-mer frequency, TF over GST control)
ETV1
  binding signal: 1.38 fold enrichment (6-mer frequency, TF over GST control)
